According to the supplement of paper PMC3334620:
The full ranking holds about 33,000 sequences; the median of “E-score (-0.5 to 0.5)” is about -0.036, and the highest 2% start at about 0.37. What follows is part of a selection rich in the highest values, with near analogues and random picks from the rest.

target: T1, Yer064c (UniProt P40041); assay: PBM E-score (8-mer binding enrichment) (E-score (-0.5 to 0.5)); higher = stronger / more preferred TF binding; conditions: protein concentration: 200 nM; construct: GST-full length
T1 sequence: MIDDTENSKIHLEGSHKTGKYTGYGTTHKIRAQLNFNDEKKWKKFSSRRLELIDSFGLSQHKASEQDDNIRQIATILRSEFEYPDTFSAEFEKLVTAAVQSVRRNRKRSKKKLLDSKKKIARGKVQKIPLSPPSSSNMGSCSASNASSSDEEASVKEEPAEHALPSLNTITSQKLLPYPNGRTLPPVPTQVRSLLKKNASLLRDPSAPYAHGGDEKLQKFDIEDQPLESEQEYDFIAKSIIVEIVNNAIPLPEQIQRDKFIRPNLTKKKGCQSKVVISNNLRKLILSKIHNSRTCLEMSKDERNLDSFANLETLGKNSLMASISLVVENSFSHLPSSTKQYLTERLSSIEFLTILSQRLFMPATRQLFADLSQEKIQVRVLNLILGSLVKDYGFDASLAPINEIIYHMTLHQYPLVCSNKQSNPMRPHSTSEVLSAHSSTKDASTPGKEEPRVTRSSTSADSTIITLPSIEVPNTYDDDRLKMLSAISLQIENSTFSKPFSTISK
Experimental: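 Universal 'all 10-mer' protein binding microarrays (Agilent AMADID 015681) probed with GST-tagged S. cerevisiae TFs (full-length or DBD) made by in vitro transcription/translation (PURExpress), about 100-200 nM. Bound TF was detected with fluorescent anti-GST. Each ungapped 8-mer (which stands for itself and its reverse complement) is scored by the PBM enrichment score (E-score), a modified Wilcoxon-Mann-Whitney statistic from -0.5 to +0.5, computed with the Universal PBM Analysis Suite. Scale: above 0.35 generally sequence-specific binding.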

Sequence	PBM E-score
GGAGTCCA	0.243
CGAATCAA	0.272
ACTCGTAG	0.218
GTTGGCAA	-0.14
GAGAGGAA	-0.0878
CCGACTAC	0.325
GGGACTAC	0.228
CTACTCAG	0.132
GTAGCATA	-0.262
ATAAAGAC	0.196
ATCACATC	0.143
ACTCCAAT	0.238
ACGGATGG	0.0552
CGTCAGTA	0.0514
TAAACCAA	-0.0214
CGCTCTAG	-0.196
CTGTAGTA	0.13
CACTTACC	0.0118
CTGGCCGC	-0.163
ATATATCA	-0.0122
CCGACTTA	0.263
CGCGCCCC	-0.271
CTTGACGC	-0.268
CAATCATA	0.371
ACGTTGAG	0.0564

Sequence	PBM E-score
TGACTGAA	0.432
GGTACTTA	-0.0396
AGGTGACT	0.484
CGGGTGCC	-0.315
ATAAGTCA	0.438
ACTCATCA	0.412
ATGATTGC	0.375
CGATAGTA	0.032
AGCGACTC	0.412
AAGAGCGG	-0.214
CGGACTAA	0.342
GGAGACCA	-0.176
ACGAATCC	0.171
AGAGAGGG	-0.162
ATTGACGA	0.188
ATGGCTTG	-0.159
ACTAACCG	0.163
AATGTGAC	0.203
CCGCAAGC	-0.268
AGTCACGC	0.469
CCCGGACC	-0.189
GCCATGAC	0.307
ACAAGACT	0.37
CATGAGCC	0.247
CCTCTGTA	-0.108

Sequence	PBM E-score
CCCTCTGC	-0.226
AGCAACTG	-0.155
CGCCTCGC	-0.087
ATATAGTA	0.128
GACTCATA	0.477
AATCATGC	0.432
GAGACTCC	0.367
CTCGACTC	0.34
ACAGTCAC	0.405
CTAAGTAA	0.204
GAGACTGC	0.217
GGCAGTAA	0.0188
GAGGCCAC	-0.319
AACTATCC	-0.235
AGTCGCCA	0.356
GTACCGCA	-0.0756
CTGAGTAA	0.204
AGTGACGC	-0.182
GTGTCGAA	-0.00343
ACCCCTAA	-0.0884
ACTACTCT	0.239
CCCCTGAC	0.173
CTTGACCA	0.0717
CAGAATCA	0.349
AAATCAGC	0.227

Sequence	PBM E-score
CGTTGCGC	-0.22
CATCATAG	0.25
CGTCAGTC	0.291
AGGTAGTA	0.0729
GAGCGTCA	-0.0316
ATACTAAT	0.174
GAGCCATA	0.366
AGTCTTGG	0.315
ATTGACTA	0.428
TGGGCGAA	0.0204
AAACGGTA	0.0163
CGGTATAC	-0.119
GACGACTC	0.442
CCTCCCCC	-0.224
ATCATGAG	0.34
CATCACAC	0.0825
CCGTATGC	-0.167
GCCCATCC	-0.0789
AGTCATAG	0.482
CGATGTAC	-0.0701
GGCTAGAA	0.00723
GACTCCGC	0.406
AACTCATA	0.275
GGTCTTCA	-0.144
CCGTAATA	0.0217

Sequence	PBM E-score
CTTTAGCA	-0.154
AAATGAGG	-0.229
ACTCAGTG	0.251
CGACTCGC	0.361
GACTAATA	0.445
AGCGATCA	-0.0759
ATTCACAG	0.078
ATGATTGG	0.286
GAAGTCAA	0.357
AGTTTAGG	0.0907
CACGACTC	0.437
CGATTAGA	0.0752
CTCATGAC	0.381
AATCTTCT	0.201
GCGGCTAC	-0.0969
GTGAATGA	0.14
CGTCAGAG	-0.136
ATCTCAGA	-0.113
ATGGATGG	-0.0396
AAGTCGTA	0.328
CCTCTGAA	-0.0251
CTAGTAGA	0.0545
CGCTGCTA	-0.211
CACGTGAG	0.0942
CCTTCTAG	-0.244

Sequence	PBM E-score
AACTAGCG	-0.119
GGGTCACA	0.00589
TAATGCTA	0.15
TGAAGCCA	0.114
CTGAGTCC	0.402
AATCTTCG	0.25
AGTCATCA	0.485
ACAAAACT	-0.0935
AACTCTTA	0.0866
GCTCATCA	0.184
AGCGAGTC	0.405
GAAGACTC	0.446
TCTCGAAA	0.0754
CCGGCAAG	-0.156
GACTATCA	0.394
ACTGAGTA	0.28
ACTCATGC	0.378
CCGAGTCA	0.467
CAACACAC	0.0236
AATCAAGG	0.245
AGTGATAT	-0.134
AGACTATA	0.35
AAGTGATG	0.0804
ATGTAACG	-0.038
CCGGTGTA	-0.162

Sequence	PBM E-score
CCCAGCTA	-0.0347
CACTTCAA	-0.0203
ACAAGACA	-0.114
ATGTAAGC	-0.0792
CGCCCTTC	-0.212
ACTCATCC	0.455
CACTCGTA	-0.0316
ACGGCGAG	0.0206
GAGTCCTA	0.399
CCTCACCA	-0.134
CATCCTAA	0.0625
TAAGACTA	0.423
GGACTCTA	0.193
ATACAAGC	-0.123
TGACTTAA	0.435
AGTCTTAC	0.415
TACTATGA	0.318
CTGGCGCC	-0.331
ACGGATAA	-0.0519
AATGACAG	-0.045
CCCAGTCA	0.316
ACCATACA	-0.0449
AAGTAGTC	0.415
CCTCATTC	-0.176
CAATGGTC	0.183
